Assay results published in PubChem BioAssay AID1645855 (Buhrlage Lab, Dana-Farber Cancer Institute and Novartis …, 2021).
Hit rate of the full screen: of about 47,000 compounds, about 3,100 (6.6%) were called active. The list comes from a sample in which actives are over-represented; it also holds similar structures and randomly drawn compounds. Unmarked numbers belong to inactive results. No stated cut-off is given here; in the data, active means inhibition above about 30%; inactive means the rest.

What follows are compounds tested against Ubiquitin carboxyl-terminal hydrolase 17-like protein 5 (Homo sapiens) (UniProt A8MUK1) (assay: blocks human USP17 ubiquitin-rhodamine cleavage (AID 1645855)). Settings: purified USP17, Ub-rhodamine cleavage fluorescence, 3 h; at 50 µM; hits give high values.
Chain of Ubiquitin carboxyl-terminal hydrolase 17-like protein 5 (Homo sapiens) (A8MUK1 whole entry, looked up): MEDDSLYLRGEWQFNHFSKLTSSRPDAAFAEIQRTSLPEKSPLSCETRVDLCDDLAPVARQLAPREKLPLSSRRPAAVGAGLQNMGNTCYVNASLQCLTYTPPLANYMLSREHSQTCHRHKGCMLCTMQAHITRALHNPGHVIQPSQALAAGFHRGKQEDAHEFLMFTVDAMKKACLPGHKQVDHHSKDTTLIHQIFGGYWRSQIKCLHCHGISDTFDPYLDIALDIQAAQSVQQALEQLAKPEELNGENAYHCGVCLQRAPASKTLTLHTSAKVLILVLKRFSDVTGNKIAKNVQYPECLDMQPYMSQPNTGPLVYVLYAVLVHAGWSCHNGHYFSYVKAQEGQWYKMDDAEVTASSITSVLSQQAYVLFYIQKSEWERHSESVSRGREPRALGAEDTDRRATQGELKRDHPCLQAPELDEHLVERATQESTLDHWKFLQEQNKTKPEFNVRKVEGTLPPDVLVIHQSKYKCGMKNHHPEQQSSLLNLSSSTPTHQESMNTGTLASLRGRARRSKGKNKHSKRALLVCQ

| SMILES | inhibition |
| --- | --- |
| CNc1nc2c(c(=O)n1-c1ccccc1)CCN(S(C)(=O)=O)C2 | 4.69% |
| CCN(CC)c1ccc(NC(=O)Nc2ccc(OCc3ccccc3)cc2)cc1 | 7.88% |
| CNc1nc(C2CCCN(C)C2)nc2c1CCN(C(=O)Cc1c[nH]c3ccccc13)C2 (centres undefined) | -1.33% |
| Cc1nc(C2CCCN2)nc2c1CCC(=O)N2CC1CCCCC1 (centres undefined) | 3.63% |
| O=C(O)COCC(=O)Nc1scc2c1c(=O)oc1ccccc12 | 15.1% |
| Cc1nc(-c2ccc(C(=O)NCc3ccc4c(c3)OCO4)cc2)cs1 | 29.5% |
| Oc1cccc2nc3c(O)cccc3nc12 | 96.1% (active) |
| CC(C)(C)C(=O)Cn1c(=O)n(Cc2ccco2)c(=O)c2ccccc21 | -6.03% |
| Cc1c(CC(=O)NCC(=O)O)c(=O)oc2c(C)c(O)ccc12 | -3.52% |
| COc1ccc(-c2nc(-c3nnn(Cc4cccc(F)c4)c3C)no2)cc1 | -0.491% |
| Cc1cc2nc(Cc3ccccc3)cc(=O)n2[nH]1 | -11.5% |
| CCN1CCN(c2cc(C)c3cc(NC(=O)c4cccnc4)ccc3n2)CC1 | -9.13% |
| CC(C)(C)c1cc2n(n1)CCN(Cc1ccccc1C(F)(F)F)C2 | -4.87% |
| COc1ccc(-c2cc(C(=O)Nc3cccc(C)c3C)c3ccccc3n2)cc1OC | -1.61% |
| CCC(=O)NC(=NCCc1c[nH]c2ccc(Cl)cc12)Nc1nc(C)cc(C)n1 | 43.9% (active) |
| O=C(c1ccc(F)cc1)N1CCCC(c2nc(-c3ccccc3)no2)C1 (centres undefined) | 11.7% |
| CC(C)c1ccc(NC(=O)CCC(=O)N(c2ccccc2)c2ccccc2)cc1 | 6.5% |
| Cc1cc(NC(=O)COC(=O)c2cccc(C)c2O)ccc1Br | 37% (active) |
| COc1ccc(NC(=O)CSc2cn(CC(=O)N3CCCC3)c3ccccc23)cc1 | 7.65% |
| CC(=O)Nc1ccc(S(=O)(=O)NCc2ccc(C(=O)NCc3ccc(C)cc3)cc2)cc1 | 52.9% (active) |
| Cc1noc(C2(NC(=O)Cc3ccccc3C)CCCCC2)n1 | -5.54% |
| COc1cc(Cl)ccc1-c1nc(-c2cccc(C(=O)N3CCCC3)c2)no1 | 8.98% |

| SMILES | inhibition |
| --- | --- |
| Cc1ccc(S(=O)(=O)N2Cc3ccccc3CN3C(=O)NC(=O)C3C2)cc1 (centres undefined) | 4.38% |
| O=C(Nc1cccnc1Cl)c1noc2c1COc1ccccc1-2 | 15% |
| CC(=O)O[C@H]1CC[C@@]2(C)C(CC[C@]3(C)C2CCC2[C@@]4(C)CC[C@H](C(C)(C)O)C4C[C@H](O)[C@]23C)C1(C)C (some centres undefined) | 0.105% |
| COc1cccc(C(=O)NCc2ccc(-c3nc4cnccc4o3)cc2)c1 | 25.2% |
| COc1ccc(-c2nc(C3CC(=O)N(c4ccccc4)C3)no2)cc1 (centres undefined) | 7.38% |
| Cc1ccccc1CS(=O)(=O)Cc1ccc(C(=O)Nc2noc3ccccc23)o1 | 48.3% (active) |
| CC(=O)N1CCCCCC1C1CCN(c2ncccc2C#N)CC1 (centres undefined) | -19% |
| O=C1Nc2ccccc2C1c1c(-c2ccccc2Cl)[nH]c2[nH]c(=O)[nH]c(=O)c12 (centres undefined) | 8.48% |
| COc1ccc(Cl)cc1NC(C)c1nc2sc(C)c(C)c2c(=O)[nH]1 (centres undefined) | -21.9% |
| O=C(c1cccnc1)N1CC[C@@H]2CNS(=O)(=O)[C@@H]2CC1 | -5.34% |
| CC1CCC(NC(=O)Cn2c(=O)[nH]c3ccccc3c2=O)CC1 (centres undefined) | 41.5% (active) |
| Cc1cc(C)c2nc3c(cc2c1)CN(Cc1ccco1)C(=O)O3 | 51.9% (active) |
| Cc1ccc(Cn2c(C)c(CNCCC3=CCCCC3)c(C(=O)O)c2C)cc1 | 7.92% |
| COc1cccc(N2CCN(C(=O)CCC3=NS(=O)(=O)c4ccc(C)cc4N3)CC2)c1 | -26.5% |
| CC(C)Cc1noc(CN2CCC3(CC2)CC3c2nnc(-c3cccc(F)c3)o2)n1 (centres undefined) | 0.0905% |
| Cc1ccc(NC(=O)Cc2sc(Nc3ccc(C)cc3)nc2O)cc1 | 58.2% (active) |
| CC1CCc2c(sc(NC(=O)c3cc(-c4ccccc4)nc4ccccc34)c2C(N)=O)C1 (centres undefined) | 4.55% |
| CC(C)n1cnc(-c2cc(C(=O)NC3CC3)c3ccccn23)c1 | -51.2% |
| Cc1ccccc1-c1nc(-c2cccc(OCC(=O)N3CCOCC3)c2)no1 | 48.9% (active) |
| O=S(=O)(Cc1ccccc1)N1CC2(CCN(CC3CCCC3)CC2)C1 | 0.208% |
| Cc1cc(N2CCOCC2)nc2ccc(NC(=O)CCC(=O)N3CCN(c4ccccn4)CC3)cc12 | -15.4% |
| COc1cccc(CN2C(=O)c3ccccc3C2C(=O)NCc2ccccc2OC)c1 (centres undefined) | 13.5% |
